Measured values as given in PubChem BioAssay AID2284363 (EPA ToxCast).
The source made the active and inactive calls. The calls were made as follows: active = hit-call score of the fitted dose curve at least 0.9, where 1 is the maximum; inactive = score below 0.9.

Target: Nuclear factor erythroid 2-related factor 2 (Homo sapiens) (UniProt Q16236)
Assay: ERF_US_NR_hNFE2L2: Eurofins (ERF) Cell Based Nuclear Translocation LeadHunter Assay for human Transcription Factor Keap1-Nrf2 Agonism
Protocol: ERF_US_NR_hNFE2L2 is a cell-based, single-readout assay that uses extracted gene-proteins in a cell-line assay. Measurements were taken 6 hours after chemical dosing in a 384-well plate. See Keap1-Nrf2 Human Transcription Factor Cell Based Agonist Nuclear Translocation Assay, DiscoverX.ERF_US_NR_hNFE2L2 is an assay component calculated from the ERF_US_NR_hNFE2L2 assay. It is designed to measure protein fragment complementation using a type of binding reporter as detected by chemiluminescence with fluorimetry technology.Data from the assay component ERF_US_NR_hNFE2L2 was analyzed at the assay endpoint, ERF_US_NR_hNFE2L2, in the positive analysis fitting direction relative to DMSO as the negative control and baseline of activity. Using a type of binding reporter, gain-of-signal activity can be used to understand changes in binding as they relate to gene NFE2L2. To generalize the intended target to other relatable targets, this assay endpoint is annotated to the dna binding intended target family, where the subfamily is basic leucine zipper.
Cells were seeded in a total volume of 20 uL into white walled, 384-well microplates and incubated at 37C overnight prior to testing.For agonist determination, cells were incubated with sample to induce response. […] The results are expressed as a percent efficacy relative to the maximum response of the control ligand.

Sequence of Nuclear factor erythroid 2-related factor 2 (Homo sapiens) (Q16236 whole entry, looked up): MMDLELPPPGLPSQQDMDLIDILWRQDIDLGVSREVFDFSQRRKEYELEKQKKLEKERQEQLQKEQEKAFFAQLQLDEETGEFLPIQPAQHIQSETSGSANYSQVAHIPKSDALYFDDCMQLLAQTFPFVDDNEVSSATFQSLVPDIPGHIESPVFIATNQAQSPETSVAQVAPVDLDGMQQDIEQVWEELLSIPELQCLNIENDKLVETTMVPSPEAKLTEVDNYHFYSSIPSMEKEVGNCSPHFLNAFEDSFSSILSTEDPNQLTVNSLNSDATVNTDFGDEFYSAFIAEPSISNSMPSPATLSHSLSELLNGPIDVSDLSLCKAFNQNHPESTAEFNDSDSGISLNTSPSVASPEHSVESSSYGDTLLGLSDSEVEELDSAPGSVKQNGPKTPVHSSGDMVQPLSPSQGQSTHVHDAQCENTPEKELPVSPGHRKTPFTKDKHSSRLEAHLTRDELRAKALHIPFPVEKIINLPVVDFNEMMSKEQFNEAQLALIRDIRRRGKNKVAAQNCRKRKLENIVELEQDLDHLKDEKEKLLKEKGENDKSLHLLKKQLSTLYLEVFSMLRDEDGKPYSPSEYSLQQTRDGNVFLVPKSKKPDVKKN

## CCNS(=O)(=O)C(F)(F)C(F)(F)C(F)(F)C(F)(F)C(F)(F)C(F)(F)C(F)(F)C(F)(F)F
  outcome: inactive

## CC(C)(C)c1cc(O)ccc1O
  AC50: 12.2 µM (active)
